These results are taken from PubChem BioAssay (NCI).

The panel holds about 83,000 compounds, 20% with a hit somewhere; the sample as a whole holds those more often.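 Note: values are percent growth. 100 is the growth of untreated cells, values between 100 and 0 indicate rising inhibition; between -100 and 0 indicates cell death.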 A number with no mark means an inactive call. Active and inactive are the calls of the source. The calls were made as follows: active = growth percent below 10; inactive = the rest.

This assay concerns UO-31 renal. The assay can be described thus: NCI-60 one-dose screen, 48 h (100 = growth as untreated, 0 = no growth, -100 = all killed). To be noted: 10 µM unless noted.
For `COc1ccc(NC(=O)c2sc3c(=O)[nH]c(C(F)(F)F)nc3c2C)cc1`, the growth is 74.2%. Consider `O=C(Nc1cccc(Cl)c1)Nc1ccccc1Cl`, for which the growth was 69.8%. Regarding `NC(=O)N/N=C\c1ccc([N+](=O)[O-])o1`, the growth was 85.2%. Turning to `CCN(CC)Cc1cc(Nc2ccnc3ccc(OC)cc23)ccc1O`, the growth is 2.04% (active). In the case of `CC(C)(C)c1nn(-c2ccccc2)c2c1C(=O)CSC(c1ccc3c(c1)OCO3)N2` (centres undefined), the growth is 74.8%. Regarding `CN(C)N1C(=O)c2c(Cl)c(Cl)c(Cl)c(Cl)c2C1=O`, the growth is 95.9%. For the molecule `O=c1c2cc(Cl)ccc2oc2ccc(OCCCCCN3CCCCC3)cc12`, the growth was 60.7%. The figure for `C=CCOc1ccc2c(C)cc(=O)oc2c1` is 115%. Turning to `O=C(CSc1nc2c(n1Nc1ccccc1)-c1ccccc1SC2)Nc1nccs1`, the growth is 63.1%. Turning to `CCNC(=O)c1ccc2c(c1)nc(-c1ccc(Cl)cc1)n2-c1cc(C(C)(C)C)[nH]n1`, the growth is 37.5%.

`CC(C)CC1NC(=O)C(CC(C)C)N(CO)C1=O` (centres undefined): the growth is 84.5%. Take `CCn1c(=O)c(C(=O)NCCCO)c(O)c2ccccc21`: the growth is 86.9%. With `COc1cc(NCC(O)CN(CC(C)C)CC(C)C)c2ncccc2c1` (centres undefined), the growth was 88.6%. Turning to `CC(=O)Nc1ccc(/C=N/N2CCCCCC2)cc1`, the growth is 93.9%. Regarding `O=c1oc2ccccc2cc1-c1cc(-c2ccc(-c3cc(-c4cc5ccccc5oc4=O)nc(-c4cc5ccccc5oc4=O)c3)cc2)cc(-c2cc3ccccc3oc2=O)n1`, the growth is 88.3%.

For `CCN(CC)c1ccc(/C=N/N=C(N)N)cc1`, the growth is 51.4%. As to `Cc1ccc(C)c2c1SC1=NNC(Oc3ccc(Cl)cc3)=C(C#N)C(=N)N12`, the growth is 85.3%. With `CCOC(=O)C(Cc1ccccc1)n1c(O)c(/C=N/c2ncc(Cc3ccc(Cl)cc3Cl)s2)sc1=S` (centres undefined), the growth was 3.67% (active). Take `COc1ccc(-c2cnc(-c3ccncc3-c3cccc(OC)c3)o2)cc1`: the growth was 42.6%.

On to `Cc1ccc(OC2=C(C#N)C(=N)N3C(=NN2)Sc2c(C)ccc(C)c23)cc1`, for which the growth is 82.7%. With `O=C(Nc1ccncc1)C(=O)c1cn(S(=O)(=O)c2cccc(Cl)c2F)c2ccccc12`, the growth was 56.9%. With `CN1C(=O)NC(Cc2c[nH]c3c(Cl)cccc23)C1=O` (centres undefined), the growth was 78.5%.

Regarding `COc1ccc(C(=O)OC2C(OC3C(O)COC(O[C@H]4C[C@H]5[C@@H]6CC=C7C[C@@H](O)CC[C@]7(C)[C@H]6CC[C@]5(C)[C@H]4[C@H](C)C(=O)CCC(C)C)C3OC(C)=O)OCC(O)C2O)cc1` (some centres undefined), the growth is -35.7% (active). As to `C[C@@H]1N=C(c2ccc3ccccc3c2)Nc2nc3ccccn3c2C1=O`, the growth is 55.6%.

Consider `O=[N+]([O-])c1ccc(N=Nc2c(NNc3ccc([N+](=O)[O-])cn3)cc(S(=O)(=O)O)c3ccccc23)nc1`, for which the growth is 52.1%. On to `CS(=O)(=O)c1ccc(C(=O)N/N=C/c2ccccc2Cl)cc1`, for which the growth is 84.3%. Consider `CC1=C(O)C(=O)CC1`, for which the growth was 94%. Consider `O=C(N/N=C/c1ccc([N+](=O)[O-])cc1)c1ccccc1Nc1ccnc(C(F)(F)F)c1`, for which the growth was 67.8%.

As to `Cc1ccc(C(CN(C)C)C(=O)c2ccccc2)cc1` (centres undefined), the growth was 53.5%. In the case of `CN1CCC2(CC1)N=C(SCC(=O)Nc1cnc3ccccc3c1)C(c1ccc(Br)cc1)=N2` it was -12.5% (active); in that of `Nc1c(C(=O)C[C@@H](N)CO)ccc2c1C(=O)CCO2`, 45.5%; in that of `Cc1ccncc1NC=O`, 96.2%. As to `Cc1c2c(cc3c1[nH]c1ccccc13)C=NCC2`, the growth was 80%. Turning to `O=S1(=O)NCCCN1CCNc1nccc(-c2c(-c3cccc(O)c3)nc3sccn23)n1`, the growth is 94.1%. `CCc1c(C)c2ccc(O)c(-c3cc(-c4ccccc4)c(C#N)c(=O)[nH]3)c2oc1=O`: the growth is 62.9%. In the case of `COc1ccc2nc3cc(Cl)ccc3c(NC(=O)CSc3ccc(Cl)cc3)c2c1` it was -96.1% (active); in that of `C=CC(=O)N1CN(C(=O)C=C)CN(C(=O)C=C)C1`, 55.2%; in that of `CCCC(CCC)(C(N)=O)C(=O)O`, 92.2%. Consider `C=CCCCCOc1cccc(/C=C2\N=C3SCCCN3C2=O)c1`, for which the growth is 76.6%.
